# Source: PubChem BioAssay (EPA / NIEHS)
# Several values for one entry are separate records, joined by “and”; a condition that tells them apart may be missing. Equal values may be shown once. Activity calls are given as the source filed them. The calls were made as follows: active = hit-call score of the fitted dose curve at least 0.9, where 1 is the maximum; inactive = score below 0.9.
# Test: ATG_CRE_CIS: Attagene CIS-FACTORIAL HepG2 Assay for human cAMP Responsive Element (CRE) binding protein 3 (AID 2282926)
# Conditions: HepG2 CRE cis-reporter, Attagene multiplexed mRNA; actives raise or lower the signal
# Procedure, shortened: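 Assay format: transient reporter transfection of HepG2, 24 h treatment, total RNA isolation with DNase I step. Reporter abundance read by fluorescence after PCR and capillary separation; DMSO-normalised gain or loss fitting.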
SMILES,outcome,AC50
Oc1c(Cl)cc(Cl)cc1Sc1cc(Cl)cc(Cl)c1O,inactive,
O=C(F)C(F)(F)C(F)(F)C(F)(F)C(F)F,inactive,
C=CC(F)(F)C(F)(F)C(F)(F)C(F)(F)F,inactive,
CCCCCCCCCCCCCCCCCC[N+](C)(C)Cc1ccccc1,inactive,
CCCCCCc1ccc(N)cc1,inactive,
CCCCCCCCCCCCCCCC(=O)OC,inactive,
CC=O,inactive,
COCN(COC)c1nc(N(COC)COC)nc(N(COC)COC)n1,inactive,
CCCCCCC(C)(C)C(=O)O,inactive,
C=CCOCC(CO)(CO)CO,inactive,
CNNCc1ccc(C(=O)NC(C)C)cc1,inactive,
CCOC(OCC)C(=O)c1ccccc1,inactive,
CCCCCCOC(=O)c1ccc(O)cc1,,44.2 µM (active)
CC(O)COc1ccccc1 (configuration not stated),inactive,
O=C(O)C(F)(F)OC(F)(F)C(F)(F)OC(F)(F)C(F)(F)OC(F)(F)C(F)(F)C(F)(F)C(F)(F)F,,37.7 µM (active) and 27.1 µM (active)
O=C(O)CN(CCCN(CC(=O)O)CC(=O)O)CC(=O)O,inactive,
CCCCCCCCC(C)=O,inactive,
CCOCCOCC,inactive,
NNC(=O)CCCCC(=O)NN,inactive,

SMILES,outcome,AC50
CCCCCCCCCCCC(=O)NCCCN(C)C,,20.3 µM (active)
CCC(=O)O,inactive,
OCCN1CN(CCO)CN(CCO)C1,,145 µM (active)
Clc1ccc2c(Cl)ccnc2c1,inactive,
c1ccc(CNc2ncnc3c2ncn3C2CCCCO2)cc1 (configuration not stated),inactive,
CCOC=C(C(=O)OCC)C(=O)OCC,inactive,
COc1ccccc1NC(=O)c1cc2ccccc2cc1O,,31.6 µM (active)
CCOC=O,inactive,
Oc1c(Cl)ccc(Cl)c1Cl,inactive,
Brc1ccc(Oc2ccc(Br)cc2Br)cc1,inactive,
O=CC(F)(F)C(F)(F)C(F)(F)F,inactive,
NCCN,inactive,
CCc1cccc(CC)c1NC(=O)C(=O)O,inactive,
Cc1ccc(N=Nc2c(O)ccc3ccccc23)c(C)c1,inactive,
O=c1cc(-c2ccccc2)oc2ccc3ccccc3c12,inactive,
CCO[Si](CCC1CCC2OC2C1)(OCC)OCC (configuration not stated),inactive,
NC(C(F)(F)F)C(F)(F)F,inactive,
CCCCN(C)C,inactive,
